# TrxR1 substrate = rat thioredoxin reductase 1 substrate activity; Potency, µM (top dose mostly 114 µM), for the others: at the highest dose activity change, negative = substrate turnover; O89049; 390,000 compounds, 0.01% hits; purified TrxR1 substrate turnover, NADPH consumption readout; further: on the % scale 0 is the no-effect control and ±100 the full control effect; nearly all actives have a fitted effect of over 50% in size
# Target sequence (O89049 whole entry, looked up): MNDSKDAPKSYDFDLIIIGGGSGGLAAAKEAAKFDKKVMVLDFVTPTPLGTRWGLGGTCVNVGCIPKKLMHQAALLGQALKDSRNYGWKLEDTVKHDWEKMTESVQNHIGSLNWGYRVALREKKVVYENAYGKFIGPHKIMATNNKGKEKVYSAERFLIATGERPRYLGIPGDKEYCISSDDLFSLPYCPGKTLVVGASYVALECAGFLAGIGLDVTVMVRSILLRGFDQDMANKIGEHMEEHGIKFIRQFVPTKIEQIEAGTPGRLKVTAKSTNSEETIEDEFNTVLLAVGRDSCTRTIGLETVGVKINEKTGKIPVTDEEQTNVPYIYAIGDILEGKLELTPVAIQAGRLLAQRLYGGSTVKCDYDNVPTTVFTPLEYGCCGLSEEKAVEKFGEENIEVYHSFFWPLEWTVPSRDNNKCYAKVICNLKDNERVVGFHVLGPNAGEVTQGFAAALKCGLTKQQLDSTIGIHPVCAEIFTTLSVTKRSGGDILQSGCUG
#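 Rat TrxR1, dispensed at 90 nM, was prereduced with 400 uM NADPH (final) for 5 min at ~22 deg C, then incubated with compound 15 min before 400 uM selenite. A first-read NADPH fluorescence drop versus no-compound background flagged substrates.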
# IDH1 R132H inh = blocks human mutant IDH1 R132H enzyme. IDH1-R132H enzyme, NADPH consumption, diaphorase/resazurin fluorescence. 390,000 compounds, 0.093% hits. Potency, µM (titrated, usually from 76.6 µM), inactives show at the top dose activity change, negative = inhibition, most hits filed as inhibitors. O75874; further: on the % scale 0 is the no-effect control and ±100 the full control effect; nearly all actives have a fitted effect of over 65% in size
#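 IDH1-R132H (0.5 ug/mL dispensed) in pH 7.5 Tris buffer was preincubated 30 min with compound, then given a substrate mix of 0.016 mM NADPH and 2 mM alpha-KG for 80 min at room temperature; remaining NADPH was read by diaphorase/resazurin fluorescence.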
# A549 viability = counter-screen for Nrf2 inhibitors: cytotoxicity in A549 cells | 390,000 compounds, 0.16% hits | Potency, µM (highest dose often 46 µM), without a hit: at the highest dose activity change, negative = cytotoxicity, actives largely listed as inhibitors | A549 ARE-Fluc cells, CellTiter-Fluor viability, 18-24 h; further: on the % scale 0 is the no-effect control and ±100 the full control effect
#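 A549 ARE-Fluc cells in 5% FBS OPTI-MEM, 5000 cells/well, rested 2 h then exposed to compounds in concentration-response for 18-24 h at 37 °C. Viability by CellTiter-Fluor fluorescence (Ex 405/Em 525) after 30 min; luciferase luminescence (BugLite, 15 min, RT) read afterwards.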
# Nrf2 inh = inhibitors of Nrf2 signaling; A549 ARE-Fluc reporter, luciferase luminescence, 18-24 h; Potency, µM (series often up to 46 µM), for inactives: at the top dose activity change, negative = inhibition, most hits filed as inhibitors; 360,000 compounds, 2.1% hits; AID 504444; further: on the % scale 0 is the no-effect control and ±100 the full control effect; nearly all actives have a fitted effect of over 60% in size
#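 Nrf2 function is reported as luminescence of an ARE-controlled luciferase in A549 cells. Compounds were tested at several concentrations, and a CellTiter-Fluor read on the same wells flagged cytotoxicity.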
# Mito fusion yeast = blocks mitochondrial division or promotes mitochondrial fusion | Potency, µM (titrated, usually from 46.1 µM), inactives show top-dose growth rescue (activation), most hits filed as activators | S. cerevisiae fusion-defective mutant growth rescue, CellTiterGlo 48 h | 320,000 compounds, 0.23% hits; further: % of control where 0% means no effect; nearly all actives have a fitted effect of over 45% in size
#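 Growth-rescue viability read-out: after 48 h at the non-permissive 37C in glycerol/ethanol YPEG, yeast mitochondrial fusion mutants are measured by CellTiterGlo luminescence; compounds (23 nl pinned per well) restoring growth score as division inhibitors or fusion activators.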
# rTrxR1 inhibitor = rat TrxR1 inhibition. recombinant rTrxR1, NADPH fluorescence consumption, selenite substrate. Potency, µM (top dose mostly 114 µM), for inactives: at the highest dose activity change, negative = inhibition, actives largely listed as inhibitors. O89049. 390,000 compounds, 1% hits. AID 588453; further: on the % scale 0 is the no-effect control and ±100 the full control effect; nearly all actives have a fitted effect of over 65% in size
#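 Rat TrxR1 (90 nM in the dispensed reagent) was pre-reduced with 400 uM NADPH for 5 min at room temperature, then incubated with compound for 15 min. After 400 uM selenite was added, NADPH fluorescence (Ex 340/Em 450 nm) was followed for 8 min.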
# An asterisk follows results filed as active; i = inactive; ? = inconclusive; . = no result shown; [ ] = dose if it differs, or a comment. In the library only some 3.1% were active in any assay of this set; here they are far more common. The call rests on the fitted dose curve; in most records, active means well fitted curve in the direction sought with a large enough effect; inconclusive means small, poorly fitted or top-dose-only effect, or another doubt; inactive means no such curve, though single readings can be large; an effect the other way counts as inactive or inconclusive. Potency means the concentration at half of the fitted maximal effect.
SMILES,TrxR1 substrate,IDH1 R132H inh,A549 viability,Nrf2 inh,Mito fusion yeast,rTrxR1 inhibitor
CCCc1cc(=O)oc2c3c(cc(OCC(=O)NCc4ccccn4)c12)OC(C)(C)CC3,249.9%,-16.8%,-1.8%,?,10.4%,?
COc1ccc2c(c1)c1c(c(=O)n(-c3cccc(Cl)c3)c(=O)n1CC(=O)NCC1CCCO1)n2C (stereo not drawn),16.1%,-7.9%,-8.5%,2.9%,.,18.1%
CCC(C)n1c(=O)c2sccc2n2c(CCCC(=O)N3CCN(c4ccccc4)CC3)nnc12 (stereo not drawn),2.6%,-2.7%,-7.6%,-26.1%,.,13.2%
CCOC(=O)C1=C(C)NC(=S)NC1c1ccc(-c2cccc(Cl)c2C)o1 (stereo not drawn),8.8%,0.9%,-5.6%,?,-13.5%,22.4µM*
CCOc1cc(/C=N/N=C(\N)c2nonc2N)cc(Br)c1OCc1cccc2ccccc12,-9.7%,-2.3%,?,20.6µM*,0.6%,14.6%[57.1 µM]
O=C(NCc1ccncc1)c1cccc(S(=O)(=O)Nc2ccc(SC(F)F)cc2)c1,1.6%,-3.7%,-20.8%,14.6µM*,0.9%,23.8%
CCC(=O)N1c2ccccc2CC1C(=O)NCc1ccc(N(C)C)cc1 (stereo not drawn),0.5%[57.1 µM],1.0%,2.4%,.,.,9.3%[57.1 µM]
COc1ccc(N2C(=O)CC(Sc3n[nH]c(-c4cccc(C)c4)n3)C2=O)cc1 (stereo not drawn),18.1%[57.1 µM],3.2%,9.7%,23.7%,-0.4%,?
COc1cccc(C2c3c(ncn(-c4ccc(C#N)cc4)c3=N)Oc3ccc4ccccc4c32)c1 (stereo not drawn),.,.,-10.0%,-23.2%,.,.
CCn1nc(NS(=O)(=O)c2cccc3nonc23)c2cc3ccc(C)cc3nc21,-19.4%,-17.1%,-19.8%,-16.8%,-1.5%,?
CCOC(=O)c1c(NC(=O)c2cc3nc(-c4ccccc4)cc(C(F)(F)F)n3n2)sc2c1CCC(C)C2 (stereo not drawn),0.2%[57.1 µM],-9.3%,-0.3%,.,.,10.6%[57.1 µM]
CC(C)Oc1ccc(CNC(=O)Cn2ncn3nc(-c4cccs4)cc3c2=O)cc1,1.3%,15.9%,11.5%,-16.0%,.,9.2%
O=C(COc1ccc(C(=S)N2CCOCC2)cc1)Nc1ccccc1C(F)(F)F,1.0%[57.1 µM],6.0%,-0.8%,?,7.3%,15.3%[57.1 µM]
CCN(Cc1ccccc1)c1ccc(/C=N/NC(=O)c2cccc(S(=O)(=O)N3CCOCC3)c2)cc1,0.5%,-0.8%,-21.7%,11.6µM*,-3.1%,-5.6%
CCOC(=O)c1nc(Nc2ccccc2CC)c2ccccc2n1,18.0%[57.1 µM],4.6%,4.4%,23.1µM*,0.8%,43.7%[57.1 µM]
O=c1cc(-c2ccccc2Cl)oc2c([N+](=O)[O-])c(O)cc(O)c12,-9.3%[57.1 µM],6.2%,?,13µM*,?,-2.3%[57.1 µM]
Cc1cc(C)n(-c2ccc(C(=O)N3CCN(S(=O)(=O)c4cccc(Br)c4)CC3)cc2)n1,-2.1%,-12.7%,-17.8%,?,.,1.0%
Cc1ccc(C)c(N2CCN(C(=O)CCC(=O)Nc3nnc(CC(C)C)s3)CC2)c1,3.0%,-6.9%,-2.7%,?,-0.9%,15.8%
COc1ccc(CNc2oc(COc3cccc(C)c3)nc2C#N)cc1,2.8%,7.9%,?,13.9%,.,16.2%
CCCCCCCc1ccc(-c2ccc(O)cc2)nc1,5.4%[57.1 µM],16.0%,-7.1%,?,-1.3%,20.8%[57.1 µM]
COCCn1c(SCC(=O)/C=C2\N(C)c3ccccc3C2(C)C)nnc1-c1ccncc1,-6.0%,-10.1%,-27.3%,23.1µM*,0.2%,-16.9%
COc1cc(OC)c(NC(=S)Nc2cc(Cl)cc(Cl)c2)cc1Cl,5.1%[57.1 µM],0.9%,0.1%,20.6µM*,-8.9%,-21.4%
COc1ccc(-c2cc(C)no2)cc1S(=O)(=O)N1CCN(c2ccc(C(C)=O)cc2)CC1,3.7%[57.1 µM],4.2%,-1.2%,13µM*,.,24.1%[57.1 µM]
Cc1ccc(-c2nnc(N3CCN(C(=O)COc4cccc(C)c4)CC3)c3ccccc23)cc1,1.6%[57.1 µM],-7.8%,-25.6%,?,12.6µM*,2.6%[57.1 µM]
CC(C)c1nc2ccc(C(=O)Nc3ccccc3F)cc2o1,2.8%[57.1 µM],9.8%,-2.7%,.,.,10.4%[57.1 µM]
SMILES,TrxR1 substrate,IDH1 R132H inh,A549 viability,Nrf2 inh,Mito fusion yeast,rTrxR1 inhibitor
CC(C)(C)n1ncc2c(=O)n(Cc3ccc(Cl)c(OC(F)(F)F)c3)cnc21,-4.4%,.,.,.,.,11.1%[57.1 µM]
Nc1ccc(-c2ccc(C(=O)O)s2)cn1,i,-1.3%,-3.2%,7.2%,-2.0%,15.8µM*
COc1ccc(NC(=O)[C@H](C)NC(N)=O)cc1S(=O)(=O)Nc1cc(C)ccc1Br,-4.9%,-3.8%,-6.5%,1.8%,0.0%,13.2%[57.1 µM]
Cc1c(/C=C(\C#N)C(=O)Nc2cccc(Cl)c2)c2ccccc2n1Cc1ccccc1,-4.0%,3.5%,?,8.2µM*,.,10.5%
COc1ccc(C(=O)N2CCCC(CO)(Cc3ccccc3C)C2)o1 (stereo not drawn),0.3%,6.3%,-3.7%,8.8%,4.5%,50.1µM*
O=C1c2cc(F)ccc2-n2c1nc1ccccc1c2=O,0.7%,1.9%,11.6µM*,6.51µM*,0.7%,10.2%
O=C(C[n+]1ccccc1Br)c1ccc(O)c(O)c1,-20.6%,.,.,.,.,-19.6%
C/C(=N\NS(=O)(=O)c1ccc(Cl)c([N+](=O)[O-])c1)c1ccc(C)o1,-7.8%,2.5%,2.1%,-8.9%,5.2%,39.8µM*

# High-throughput results: PubChem, National Center for Advancing Translational Sciences (NCATS)
